Each compound was assayed on EPHB6. Details: concentration: 1 μM, replicates: in singlicate; n = 1.
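Note: KINOMEscan kinase panel screen.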

| SMILES | %Inh |
| --- | --- |
| O=C(Nc1n[nH]c2nc(-c3cccc(O)c3)ccc12)C1CC1 [SB-711805] | 48% |
| CN(c1ccc(NC(=O)Nc2cccc(Cl)c2)cc1)c1ccnc(N)n1.Cl [GW830707] | 76% |
| CC(=O)Nc1cn2nc(Oc3cccc(NC(=O)c4cccc(C(F)(F)F)c4)c3)ccc2n1 | 98.1% |
| COc1ccc(C)c(Nc2ccnc(Nc3ccc(-c4cnc[nH]4)cc3)n2)c1.Cl [GW784041] | 69% |
| Cl.Cl.NC(CNC(=O)c1cc(Br)c(-c2ccnc3[nH]ccc23)s1)c1ccccc1 (stereo not drawn) [GSK1322949] | 75% |

These compounds were tested on ERBB2. Details: concentration: 1 μM, replicates: in singlicate; n = 1.

| SMILES | %Inh |
| --- | --- |
| Nc1ncc(-c2ccc3nccc(-c4ccncc4)c3c2)cc1S(=O)(=O)N1CCCCC1 [GSK1693850] | 31% |
| COc1cccc(CC(=O)N2CCc3cc(-c4cn(C)c5ncnc(N)c45)ccc32)c1 [GSK2608899] | 0% |
| CC(C)NCC(Cc1ccccc1)NC(=O)c1cc(Br)c(-c2ccnc3[nH]ccc23)s1.Cl.Cl (stereo not drawn) [GSK1383281] | 16% |
| Nc1ncc(-c2cn[nH]c2)c2scc(-c3ccc4c(c3)CCN4C(=O)Cc3ccccc3)c12 [GSK2593067] | 0% |
| Cc1cccc(Nc2nc(NCCN)ncc2C(N)=O)c1 [GSK1292139] | 4% |
| CC(C)c1nc(-c2cccc(NS(=O)(=O)c3c(F)cccc3F)c2)c(-c2ccnc(Nc3ccc(N4CCOCC4)nc3)n2)s1.Cl [GSK1723980] | 86% |
| Cc1ccc(-c2ccc3occ(-c4ccc(S(C)=O)cc4)c3c2)nn1 (stereo not drawn) | 0% |
| COc1ccc(C2=C(Nc3cccc(O)c3)C(=O)NC2=O)cc1 [SB-390766] | 11% |
| COc1ccc(NC(=O)c2ccoc2)cc1-c1ccc(C(=O)NCC2CC2)cc1 [GW810437] | 15% |
| Cc1nn2c(=O)cc(N3CCO[C@H](C)C3)nc2n1Cc1cccc(Cl)c1Cl [GSK2373693] | 0% |
| Cl.O=C(Nc1ccc(Oc2ccc3[nH]c(NC(=O)c4ccco4)nc3c2)cc1)Nc1cc(C(F)(F)F)ccc1F [GW683134] | 9% |
| O=C(O)C(F)(F)F.O=c1[nH]ccc2nc(N[C@@H]3CCNC3)nc(Nc3ccc4c(c3)S(=O)(=O)CC4)c12 [GSK2181306] | 8% |
| O=C(Nc1n[nH]c2cc(-c3cccs3)ccc12)C1CC1 [SB-731284] | 12% |
| CNc1nccc(-c2ccc3c(N)n[nH]c3c2)n1 [GSK2206003] | 50% |
| COc1cccc(NC(=O)NCCNc2ccnc(Nc3ccc(F)cc3)n2)c1 [GSK1379879] | 39% |
| CN(c1ccc2c(c1)nc(NCc1ccccc1)n2C)c1ccnc(Nc2ccc(CS(C)(=O)=O)cc2)n1.Cl [GW811603] | 35% |
| Cc1ccc(O)cc1Nc1ccnc2cc(-c3ccc(CN4CCCCC4)o3)ccc12 [GW557777] | 0% |
| Cc1cccc(Nc2nc(N[C@H]3CCCC[C@H]3N)ncc2C(N)=O)c1.Cl [GSK986310] | 20% |
| c1ccc(Oc2ccc(Nc3ccnc4cc(-c5ccc(CN6CCCCC6)o5)ccc34)cc2)nc1 [GW567143] | 18% |

| SMILES | %Inh |
| --- | --- |
| CC(C)c1nc(-c2ccc(F)c(NS(=O)(=O)c3c(F)cccc3F)c2)c(-c2ccnc(Nc3ccc(N4CCOCC4)nc3)n2)s1 [GSK1804250] | 95.8% |
| CCNc1nccc(-c2c(-c3ccc(F)cc3)ncn2C2CCN(C)CC2)n1 | 0% |
| Fc1cc(Cl)ccc1Nc1ccnc2cc(-c3ccc(CN4CCSCC4)o3)ccc12 [GW560106] | 44% |
| NCCC(NC(=O)c1cc(Br)c(-c2ccnc3[nH]ccc23)s1)c1ccccc1.O=C(O)C(F)(F)F.O=C(O)C(F)(F)F (stereo not drawn) [GSK1307810] | 39% |
| Cc1ccc(NC(=O)c2ccc(Cl)c(Cl)c2)cc1-c1ccc(C(=O)Nc2ccncc2)cc1 [GSK1398460] | 2% |
| O=C(O)C(F)(F)F.O=c1[nH]ccc2nc(N[C@@H]3CCNC3)nc(Nc3cc(Cl)cc(Cl)c3)c12 [GSK2188764] | 4% |
| Nc1ncnc2scc(-c3ccc(NC(=O)Cc4cc(F)ccc4F)cc3)c12.O=C(O)C(F)(F)F [SB-731254-M] | 39% |
| Cc1ccc(NC(=O)c2ccnc(N3CCCCC3)c2)cc1-c1ccc(C(=O)NCC2CC2)cc1 [GW775610] | 21% |
| Fc1cc(Cl)ccc1Nc1ccnc2cc(-c3ccc(CN4CCOCC4)o3)ccc12 [GW560109] | 34% |
| CS(=O)(=O)c1cccc(CNc2nc(Nc3ccc4c(c3)CCC(=O)N4)ncc2C(F)(F)F)c1 | 45% |
| Cc1cc(-c2c(-c3ccc(F)cc3)ncn2CCCN2CCOCC2)nc(N)n1 [SB-222517] | 0% |
| CN1CCN(Cc2ccc(NC(=O)Nc3ccc(N(C)c4ccnc(Nc5ccc(CS(C)(=O)=O)cc5)n4)cc3)cc2)CC1.Cl [GW827654] | 48% |
| COc1cccc(C2=C(Nc3cccc(O)c3)C(=O)NC2=O)c1 [SB-390771] | 23% |
| O=C(Nc1n[nH]c2nc(-c3cccc(O)c3)ccc12)C1CC1 [SB-711805] | 0% |
| CN(c1ccc(NC(=O)Nc2cccc(Cl)c2)cc1)c1ccnc(N)n1.Cl [GW830707] | 0% |
| CC(=O)Nc1cn2nc(Oc3cccc(NC(=O)c4cccc(C(F)(F)F)c4)c3)ccc2n1 | 6% |
| COc1ccc(C)c(Nc2ccnc(Nc3ccc(-c4cnc[nH]4)cc3)n2)c1.Cl [GW784041] | 0% |
| Cl.Cl.NC(CNC(=O)c1cc(Br)c(-c2ccnc3[nH]ccc23)s1)c1ccccc1 (stereo not drawn) [GSK1322949] | 24% |
